Results on eight compounds are retold here after PubChem BioAssay (NCI).

About 83,000 compounds went through this panel and 20% of them were active in at least one assay; those are over-represented in the sample as a whole.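 For each line, cells grew in 96-well plates with the test compound present at a single concentration for 48 hours.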 Unmarked numbers belong to inactive results. The source made the active and inactive calls. How the source made its calls: active means growth percent below 10; inactive means the rest.

Common to all, as to assay: NCI-60 one-dose screen, 48 h (100 = growth as untreated, 0 = no growth, -100 = all killed)
Holding throughout (settings): 10 µM unless noted

The subject of assay [1] is HCT-15 colon.
For assay [2], the system named is HT29 colon.
Assay [3] has as its system SNB-75 CNS.
The test system of assay [4] is SNB-19 CNS.
Assay [5] deals with U251 CNS.
Assay [6] relates to PC-3 prostate.
Assay [7] has as its system SK-MEL-5 melanoma.
Assay [8] deals with UACC-62 melanoma.
Assay [9] deals with LOX IMVI melanoma.
The test system of assay [10] is SK-MEL-28 melanoma.
Assay [11] relates to SK-MEL-2 melanoma.
Assay [12] concerns EKVX NSCLC.
The test system of assay [13] is SN12C renal.
In assay [14] the test system is UO-31 renal.
For assay [15], the system named is TK-10 renal.
Assay [16] concerns ACHN renal.
For assay [17], the system named is CAKI-1 renal.
The subject of assay [18] is A498 renal.
The test system of assay [19] is CCRF-CEM leukemia.
Assay [20] has as its system MOLT-4 leukemia.

On to `NC1=CC(=O)C(=O)c2ccccc21`, for which the growth in [1] was 92.1%; in assay [2], 106%; in assay [3], 113%; in assay [4], 93.2%; in [5], 88%; in assay [6] it was 91.1%. Also, the growth is 77.5% in assay [7]; 39.4% in [8]; 7.65% (active) in assay [9]; 75.2% in assay [10]; 75.1% in assay [11]; 76.2% in [12]. Further, the growth in assay [13] was 84.2%; in assay [14] it was 71.3%; in [15], 114%; in [16], 85.2%; in [17] it was 91.3%; in assay [18] it was 101%. In addition, the growth in [19] is 93%; in [20], 74.1%.

Consider `Cc1nc2nc(N)nc(N)c2nc1C`, for which the growth in [1] is 98.6%; in assay [2] it was 102%; in assay [3], 93.2%; in assay [4], 95.1%; in assay [5], 99.5%; in [6], 92.7%. In addition, the growth in assay [7] is 101%; in assay [8], 91.1%; in [9] it was 101%; in assay [10], 109%; in [11], 86.5%; in assay [12], 97.9%. Besides, the growth was 93.1% in [13]; 78.6% in [14]; 95.4% in assay [15]; 96.3% in assay [16]; 92.3% in assay [17]; 100% in assay [18]. The growth in assay [19] is 98.5%; in [20] it was 118%.

For `CC/C=C\C[C@H](F)C/C=C1/C(=O)C=C[C@@H]1C/C=C\CCCC(=O)O`, the growth in [1] was 29.4%; in assay [2], 29.5%; in [3], 81.4%; in assay [4], 63.5%; in [5], 19.2%; in assay [6], 55%. In addition, the growth was 15.5% in [7]; 27.5% in assay [8]; -42.6% (active) in [9]; 46.7% in assay [10]; 65.2% in assay [11]; 75.1% in assay [12]. The growth in assay [13] is 44.3%; in assay [14], 57.5%; in assay [15], 128%; in assay [16] it was 39.5%; in assay [17], 42.5%; in [18] it was 106%. The growth was -7.62% (active) in assay [19] and -4.45% (active) in assay [20].

On to `CC1(C)CC(=O)C(c2c(-c3ccccc3)[nH]c3[nH]c(=S)[nH]c(=O)c23)=C(O)C1`, for which the growth was 112% in assay [1]; 106% in assay [2]; 107% in [3]; 93% in assay [4]; 105% in assay [5]; 83% in [6]. Also, the growth is 108% in assay [7]; 92.4% in [8]; 111% in assay [9]; 110% in [10]; 94.7% in [11]; 89.8% in [12]. Further, the growth was 99% in [13]; 90.9% in assay [14]; 107% in assay [15]; 97.3% in assay [16]; 125% in assay [17]; 100% in assay [18]. In addition, the growth in [19] was 92%.

`N#Cc1c2c(nc3n[nH]c(N)c13)CCCC2`: the growth is 105% in [1]; 104% in [2]; 85.6% in assay [3]; 112% in [4]; 99.3% in assay [5]; 109% in assay [6]. Also, the growth in assay [7] was 118%; in assay [8], 101%; in assay [9] it was 102%; in assay [10], 122%; in [11], 109%; in [12] it was 58.3%. The growth in [13] was 105%; in [14], 71.7%; in assay [15], 128%; in assay [16], 101%; in [17], 95.5%; in [18], 121%. Also, the growth in assay [19] was 8.03% (active); in assay [20] it was 90.7%.

As to `Clc1ccc(-c2nnc(COc3ccccc3Cl)o2)cc1`, the growth in [1] is 81%; in assay [2] it was 71%; in [3], 2.45% (active); in [4], 86.7%; in [5], 60.3%; in assay [6], 89.1%. Besides, the growth in assay [7] is 91.4%; in [8] it was 79.7%; in assay [9] it was 81.5%; in [10], 85.1%; in [11], 99.1%; in [12], 86.9%. Moreover, the growth in assay [13] was 97.8%; in assay [14] it was 77.5%; in assay [15], 69.9%; in [16], 22.7%; in [17] it was 84.3%; in assay [18], 98.7%. The growth in [19] was 92%; in assay [20], 90.5%.

With `CC/C=C\C[C@H](F)C/C=C1/C(=O)C=C[C@@H]1C/C=C\CCCC(=O)OC`, the growth in [1] was -32.8% (active); in assay [2], -31% (active); in [3] it was 61.9%; in assay [4] it was 34%; in assay [5] it was 1.8% (active); in assay [6], 12.9%. The growth in assay [7] was -81.8% (active); in [8], -49.4% (active); in assay [9], -49.7% (active); in [10] it was 9.64% (active); in [11], 41%; in assay [12], 31.6%. Moreover, the growth in [13] was -14.4% (active); in assay [14] it was -4.75% (active); in assay [15], 50.4%; in assay [16], -52% (active); in assay [17], 9.44% (active); in [18] it was 84.8%. Besides, the values for the growth in [19] and in assay [20] were -21.4% (active) and -23.5% (active), respectively.

With `COc1ccc(CNc2nccnn2)cc1`, the growth in [1] is 111%; in [2], 97.8%; in assay [3], 85.6%; in assay [4], 102%; in assay [5], 94.9%; in assay [6], 101%. Further, the growth in [7] was 101%; in [8], 93.4%; in [9] it was 105%; in assay [10], 97.7%; in assay [11], 108%; in assay [12] it was 99.1%. Moreover, the growth in [13] was 108%; in assay [14], 100%; in [15], 93.4%; in [16] it was 98%; in assay [17], 97.8%; in [18], 90.2%. In addition, the growth in assay [19] is 114%; in assay [20], 47.7%.
